# According to PubChem BioAssay (NCATS):
# Results filed as inconclusive are left out. Calls of active or inactive are those of the source. Unless noted, the call rests on the fitted dose curve; in most records, active means well fitted cell-killing curve with a large enough effect; inconclusive means small, poorly fitted or top-dose-only effect, or effect the other way; inactive means no such curve, though single readings can be large or run the other way.
# What was measured:
# [1] = Quantitative High-Throughput drug screen in 47 multiple myeloma cell lines against the NCATS MIPE library collection: PE2_PLB cell viability assay (AID 1919869); further: nearly all actives have a fitted effect of over 35% in size; further: potency means the concentration at half of the fitted maximal effect
# Procedure, shortened: (§1)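 Myeloma cells (500/well) treated with MIPE 4.0 compounds for 48 h at 37 °C, 5% CO2. Viability read as ATP via CellTiter-Glo luminescence after 5 min at RT; DMSO-only wells = 100%, media-only = 0% viability.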
# [2] = Quantitative High-Throughput drug screen in 47 multiple myeloma cell lines against the NCATS MIPE library collection: PCM6_Riken cell viability assay (AID 1919870); further: nearly all actives have a fitted effect of over 30% in size; further: potency means the concentration at half of the fitted maximal effect
# Procedure, shortened: as §1
# [3] = Quantitative High-Throughput drug screen in 47 multiple myeloma cell lines against the NCATS MIPE library collection: RPMI8226_ATCC cell viability assay (AID 1919871); further: nearly all actives have a fitted effect of over 30% in size; further: potency means the concentration at half of the fitted maximal effect
# Procedure, shortened: as §1
# [4] = Quantitative High-Throughput drug screen in 47 multiple myeloma cell lines against the NCATS MIPE library collection: OPM2_DSMZ cell viability assay (AID 1919872); further: nearly all actives have a fitted effect of over 30% in size; further: potency means the concentration at half of the fitted maximal effect
# Procedure, shortened: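 Relative luminescence from CellTiter-Glo served as the viability signal, referenced to DMSO-treated (100%) and cell-free medium (0%) controls. Treatment lasted 48 hours at 37C with 500 cells per well.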
# [5] = qHTS for identification of novel therapeutic agents for treatment of microphthalmiaassociated transcription factor (MiT) renal cell carcinoma (RCC) (AID 1963991); details: CellTiter-Glo, 48 h, stronger effect = lower value
# Procedure, shortened: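 Three TFE3-fusion RCC cell lines (UOK109, UOK124, UOK145), 500 cells/well, were exposed to the 1912-compound MIPE 4.0 library for 48 hours at 37 C. Viability was read by CellTiter-Glo luminescence, normalised to DMSO (100%) and empty wells (0%), with 11-concentration curve fits.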
# [6] = Quantitative High-Throughput drug screen in 47 multiple myeloma cell lines against the NCATS MIPE library collection: KMS11_JCRBsus cell viability assay (AID 1919873); further: nearly all actives have a fitted effect of over 50% in size; further: potency means the concentration at half of the fitted maximal effect
# Procedure, shortened: as §1
# [7] = Quantitative High-Throughput drug screen in 47 multiple myeloma cell lines against the NCATS MIPE library collection: KMS28BM_JCRB cell viability assay (AID 1919874); further: nearly all actives have a fitted effect of over 35% in size; further: potency means the concentration at half of the fitted maximal effect
# Procedure, shortened: as §1
# [8] = qHTS drug screen for cell cycle checkpoint inhibitors in PARPi-resistant BRCA-mutant ovarian cancer cell lines. (AID 1963452; calls by dose curve; further: potency means the concentration at half of the fitted maximal effect); details: PEO1/OlaR viability, CellTiter-Glo luminescence, 96 h; for Z-AUC: stronger effect = lower value
# Procedure, shortened: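 PEO1, PEO4 and PEO1/OlaR ovarian cancer cells, 600 per well, exposed 96 h at 37C to a dilution series. Viability read by CellTiter-Glo luminescence, normalized to DMSO and empty wells; activity summarized as Z-AUC.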
# [9] = TFE3-RCC UOK109 viability, measured here: UOK109 Z-AUC
# [10] = TFE3-RCC viability, measured here: UOK124 Z-AUC
# [11] = TFE3-RCC viability, measured here: UOK145 Z-AUC
# [12] = measured here: PEO1 parental Z-AUC
Structure (SMILES),Potency [1],Potency [2],Potency [3],Potency [4],"z-score [5, 9]","z-score [5, 10]","z-score [5, 11]",Potency [6],Potency [7],Z-AUC [8],"Z-AUC [8, 12]",Z-AUC ([8]; measured here: PEO4 Z-AUC),Potency [8]
NC(=O)N1c2ccccc2CC(=O)c2ccccc21,inactive,inactive,inactive,inactive,0.211,0.361,-0.025,–,–,–,–,–,–
COc1ncnc(NS(=O)(=O)c2ccc(N)cc2)c1OC,inactive,inactive,inactive,–,0.466,0.339,0.671,inactive,inactive,1.84 (inactive),1.63,1.91,–
CNCC[C@H](Oc1cccc2ccccc12)c1cccs1,4.18 µM (active),3.72 µM (active),23.5 µM (active),–,–,–,–,26.4 µM (active),–,–,–,–,–
C[C@@H]1C[C@H]2[C@@H]3CCC4=CC(=O)C=C[C@]4(C)[C@@]3(Cl)[C@@H](O)C[C@]2(C)[C@@]1(OC(=O)c1ccco1)C(=O)CCl,5.9 µM (active),2.96 µM (active),–,23.5 µM (active),–,–,–,–,–,–,–,–,–
CC(C)OC(=O)C(C(=O)OC(C)C)=C1SC=CS1,inactive,inactive,–,inactive,–,–,–,inactive,inactive,1.21 (inactive),0.837,1.06,–
CCOC(=O)[C@H](CCc1ccccc1)N[C@H]1CCc2ccccc2N(CC(=O)O)C1=O,20.9 µM (active),20.9 µM (active),18.7 µM (active),–,–,–,–,8.33 µM (active),–,-0.332 (inactive),-0.731,-0.74,–
CNC1CCCN(c2c(F)cc3c(=O)c(C(=O)O)cn(C4CC4)c3c2OC)C1 (configuration not stated),inactive,inactive,inactive,–,–,–,–,9.35 µM (active),–,1.39 (inactive),1.15,1.09,–
O=C(O)c1cc(=O)[nH]c(=O)[nH]1,inactive,inactive,inactive,inactive,1.07,0.79,1.38,inactive,–,0.444 (inactive),-0.118,-0.128,–
S=P(N1CC1)(N1CC1)N1CC1,inactive,inactive,inactive,inactive,–,–,–,inactive,–,0.79 (inactive),1.48,1.59,–
CC(C)C1CCC(C(=O)N[C@H](Cc2ccccc2)C(=O)O)CC1 (some centres not stated),inactive,inactive,23.5 µM (active),0.0093 µM (active),0.399,0.0648,0.384,16.6 µM (active),–,1.31 (inactive),1.43,0.601,–
CCc1c2c(nc3ccc(OC(=O)N4CCC(N5CCCCC5)CC4)cc13)-c1cc3c(c(=O)n1C2)COC(=O)[C@]3(O)CC,0.935 µM (active),13.2 µM (active),0.372 µM (active),–,–,–,–,–,0.469 µM (active),–,-2.61,-1.83,0.0309 µM (active)
COc1nc(N)nc2c1ncn2[C@@H]1O[C@H](CO)[C@@H](O)[C@@H]1O,inactive,inactive,inactive,0.469 µM (active),0.831,1.01,0.757,inactive,–,–,–,–,–
